KDM5B inhibitor: KDM5B demethylase inhibition; Q9UGL1; KDM5B demethylase, FDH-coupled NADH fluorescence (FDH is formaldehyde dehydrogenase); Potency, µM (titrated, usually from 57.7 µM), most hits filed as inhibitors; 220,000 compounds, 2.6% hits; active = well fitted inhibition curve with a large enough effect; also: 0% is about no effect; nearly all actives have a fitted effect of over 70% in size
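KDM5BΔAP (200 nM final) in 50 mM HEPES pH 7.5, 0.01% Tween-20 was preincubated 10 min at RT with compound over a concentration range. Substrate mix (H3K4me3 12.5 µM, α-KG 25 µM, Fe²⁺, ascorbate, NAD⁺, FDH) was added, and NADH fluorescence change over 30 min gave dose-response curves.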
* = called active by the depositor; i = inactive. This excerpt belongs to a sample that is enriched for hits. Potency is read from the fitted curve at half-maximal effect.

SMILES	KDM5B inhibitor
COCCN1CCCCCC(O)c2cc(C(=O)N(C)Cc3cccnc3)ccc21 (configuration not stated)	i
Cc1ccccc1CC(=O)Nc1ccc(OC2CCCC2)cc1	i
O=C(c1ccccc1F)N1CCn2c(nnc2C2CCCNC2)C1 (configuration not stated)	i
N#Cc1ccc(CNC(=O)[C@@H]2Cc3nc[nH]c3CN2Cc2ccccc2)cc1	i
O=C(Cn1c(=O)n2nc(-c3cccc(F)c3)nc2c2ccccc21)NCc1ccc(Cl)cc1	i
COc1ccccc1OCCNC(=O)CCC[C@@H]1[C@H]2CCCN3CCC[C@@H](CN1C(C)=O)[C@@H]23	i
CCCCN(C)C(=O)C1CCN(CC(C)c2ccccc2)CC1 (configuration not stated)	i
CC1=C[C@@H](CN2CCN(c3cnccn3)CC2)[C@H](C(C)C)C[C@H]1Cc1nnc(-c2cccnc2)o1	32µM*
CCN(CC)S(=O)(=O)NCc1ccnc(Oc2ccc(OC)cc2)c1	i
O=S(=O)(c1ccccc1)c1nnn2c1nc(N1CCOCC1)c1ccccc12	i
CCCc1ccc(NC(=O)c2nccnc2N)cc1	i
O=C(O)C(c1c[nH]c2ccccc12)N1CCN(Cc2ccccn2)CC1 (configuration not stated)	i
Cn1c(CNC(=O)c2cc[nH]c2C2CCCNC2)nc2ccccc21 (configuration not stated)	32µM*
Cc1cc(C(=O)OCC(=O)Nc2cc(F)ccc2F)c2ccccc2n1	i
Cc1cc(NC(=O)COc2c(C)cc(Cl)cc2Cl)ccc1NC(=O)c1ccco1	i
CCOc1ccc(CNC(=O)CCn2c(=O)c3cccn3c3cccnc32)cc1	i
COc1ccc(-c2n[nH]c3c2CC(=O)N(CCOc2ccccc2)C3)cn1	i
O=C1CC(c2noc(-c3ccccc3F)n2)CN1c1ccc(Cl)cc1 (configuration not stated)	i
O=C1NC(C(=O)NC2CCN(Cc3ccccc3)CC2)Cn2cccc21 (configuration not stated)	i
Cc1ccc(C)c(C(=O)NCC(C)C)c1	i
O=C(C[C@H]1NC(=O)c2ccccc2NC1=O)Nc1cccc2[nH]ccc12	i
CC(=O)N1CC2(Cc3ccccc31)CN(C(=O)c1ccc(C)cc1)C2	i
O=C(O)COc1ccc(NC(=O)c2ccc3c(c2)C(=O)N(Cc2ccccc2)C3=O)cc1	i
COc1ccccc1-c1nc2nccc(-c3cccnc3)n2n1	i
Cc1ccccc1CSc1nc2c(=O)[nH]cnc2n1-c1ccccc1	i
SMILES	KDM5B inhibitor
Oc1ccccc1-c1cc(C2=CCOCC2)c2cncn2c1	32µM*
Cc1ccc2nc(SCCC(=O)N[C@@H]3C[C@@H]4OCC[C@@H]43)cc(C)c2c1	i
O=C1c2cc(N3CCOCC3)nc(-c3ccccc3)c2CN1Cc1ccccc1	32µM*
O=C(Cn1cccc1-c1nc(-c2ccc(F)cc2)no1)NCc1ccc(Cl)cc1	i
COc1ccc(CC(=O)N2[C@@H]3CC[C@H]2CC(NC(=O)c2cnc(C)cn2)C3)cc1OC (some centres not stated)	i
Clc1ccccc1C1(c2ccnc(C3CC3)n2)CCNCC1	i
COc1ccc(CN2CCC[C@H]2c2nc(-c3ccc(-n4ccnc4)nc3)no2)c(OC)c1OC	i
Cc1ccc(C(=O)Nc2ccc(C(C)C)cc2)c(Cl)c1	i
COCCNC(=O)c1cc(C2CC2)nc2onc(C3CCCN3)c12 (configuration not stated)	56µM*
COc1ccc(C(=O)NCCC2CCN(C(=O)Nc3ccccc3)CC2)cc1OC	i
COc1ccc(O)c(C(=O)OC(C)C(=O)C23CC4CC(CC(C4)C2)C3)c1 (configuration not stated)	i
CN(CC(=O)Nc1cccc(F)c1)Cc1ncc(-c2ccccc2)o1	i
COc1ccc(C(=O)N2CCOCC3(CN(Cc4cc(F)ccc4F)C3)C2)cc1OC	i
CC(C)Cc1ccc(S(=O)(=O)N(C)CC2CCOCC2)cc1	i
Cc1ccc(C)c(C(C)NC(=O)C2CCCCC2)c1 (configuration not stated)	i
Cc1noc(-c2ccn3c(CNC(=O)Cc4ccccc4Cl)nnc3c2)n1	25µM*
CCOc1ccc(CN2CCCC(CO)(CCc3ccccc3)C2)cc1CO (configuration not stated)	i
O=C(O)CCc1cc2n(n1)CCCN(Cc1cn[nH]c1C(=O)O)C2	i
O=C(c1ccc(Br)o1)N1C[C@@H](CO)[C@H](c2ccncc2)C1	i
O=c1cc(-c2cccnc2)oc2c(-c3ccccc3F)nccc12	35µM*
Cc1nc(SC(C)C#N)c2c(=O)n(C)c(=O)n(CC(C)C)c2n1 (configuration not stated)	i
Cc1ccccc1CNC[C@H]1Cn2ccnc2CO1	i
COc1cc(NC(=O)c2ccc(N3C(=O)C(C)CS3(=O)=O)cc2)cc(OC)c1OC (configuration not stated)	i
COc1cc2c(cc1OC)C(C[C@H]1CN(S(=O)(=O)c3cccc(C#N)c3)CC[C@H]1CC(=O)O)=NCC2	i
Cc1cc2cc(-c3c(C)noc3C)nc(N(C)CCN(C)C)c2o1	i
SMILES	KDM5B inhibitor
CC(=O)N[C@@H]1C=C[C@@H](c2c(C)nn(-c3ccc(C(F)(F)F)cc3)c2C)C1	i
Cc1ccc(C#N)c(N2CCCC(c3nccn3CC3CCC3)C2)n1 (configuration not stated)	32µM*
COc1ccc(CNC(=O)c2cc3n(n2)CC(c2ccc(Cl)cc2)OC3)c(OC)c1 (configuration not stated)	i
O=C(CC1CCCC1)NCc1cccnc1	i
Cc1ccc(CN2CCCC23Cc2ccccc2CNC3=O)cc1 (configuration not stated)	i
CN1CCC2(C1)CN(Cc1ccccc1)c1ccc(C(=O)NCC[S+](C)(=O)[O-])cc12 (configuration not stated)	35µM*
O=C1NCCOCCCN(S(=O)(=O)c2cccc3cccnc23)[C@H]2CCCC[C@@H]12	i
CCn1nccc1C(=O)NCc1cc(C)cc2c(C)c(-c3ccccc3)[nH]c12	13µM*
Cc1cccc(NC(=O)c2nc3ccccc3nc2N2CCOCC2)c1C	i
COc1ccc(C(=O)N2CCc3onc(-c4ccc(C(F)(F)F)cc4)c3C2)o1	10µM*
COc1cccc(C(=O)N2CCCC(Cc3nc(C4CCOCC4)no3)C2)c1 (configuration not stated)	i
O=C1CCN(C(=O)[C@@H]2CCCN2S(=O)(=O)c2cccc3cccnc23)CCCCCCN1	i
CC(C)c1ccc(C(C)NC(=O)CN2CCCc3nc(-c4ccccc4)ncc3C2=O)cc1 (configuration not stated)	i
Cc1noc(C)c1-c1cc2cc(CN3CCN(C)CC3)oc2c(NC2CCN(C)CC2)n1	i
CCCNC(=O)N1CCN2C(=O)c3cc(-c4cccc(C(F)(F)F)c4)ccc3NC(=O)[C@@H]2C1	32µM*
Cc1ccc(C)c(/C=C/c2onc(C)c2S(=O)(=O)N2CCCC(C(=O)NC3CCCC3)C2)c1 (configuration not stated)	i
COc1ccc(Nc2cc(C)nc3nc(-c4ccc(Cl)cc4)nn23)c(OC)c1	i
Cc1ccc(-c2cccc(C=O)c2)cc1Cl	i
N#Cc1c(NC(=O)CSc2nc3ccc(Cl)cc3[nH]2)sc2c1CCC2	i
